From PubChem BioAssay (NCATS) come the findings set out here.

The nature of experiment [1]: Quantitative High-Throughput drug screen in 47 multiple myeloma cell lines against the NCATS MIPE library collection: Karpas620_DSMZ cell viability assay (AID 1918959). Also: nearly all actives have a fitted effect of over 30% in size. In short, it runs like this: (§1)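 Primary qHTS used for cherry-picking: cells at 500/well, library compounds for 48 h (37C, 5% CO2), luminescent ATP assay.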
Experiment [2] in a line: Quantitative High-Throughput drug screen in 47 multiple myeloma cell lines against the NCATS MIPE library collection: KMM1_JCRB cell viability assay (AID 1918960). Also: nearly all actives have a fitted effect of over 30% in size.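 As to viability (% of DMSO): 100% = DMSO-treated cells and 0% = medium-only wells.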 In outline:
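ATP readout (CellTiter-Glo), 48 h drug incubation, 37 °C/5% CO2, 500 cells per well; normalisation to DMSO (100%) and media-only (0%) controls.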

Experiment [3] in a line: Quantitative High-Throughput drug screen in 47 multiple myeloma cell lines against the NCATS MIPE library collection: Karpas417_ECACC cell viability assay (AID 1918961). The note with it: Karpas417 myeloma viability, CellTiter-Glo ATP luminescence, 48 h; viability (% of DMSO): at 45.8 µM (top of the series). In short, it runs like this: (§2)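 We plated 500 myeloma cells per well, pinned in MIPE 4.0 compounds, and incubated for 48 hours at 37C. ATP was then quantified with CellTiter-Glo, with DMSO and media-only wells defining 100% and 0%.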
A general note: ATP-based viability assays read luminescence as a measure of living cells.

A short description of experiment [4]: Quantitative High-Throughput drug screen in 47 multiple myeloma cell lines against the NCATS MIPE library collection: KHM11_PLB cell viability assay (AID 1918962). Also: nearly all actives have a fitted effect of over 35% in size. In outline:
as §1

A short description of experiment [5]: Quantitative High-Throughput drug screen in 47 multiple myeloma cell lines against the NCATS MIPE library collection: JIM3_ECACC cell viability assay (AID 1918963; also: nearly all actives have a fitted effect of over 35% in size). In outline: as §1
A short description of experiment [6]: Quantitative High-Throughput drug screen in 47 multiple myeloma cell lines against the NCATS MIPE library collection: JIM1_ECACC cell viability assay (AID 1918964). In outline: (§3)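 Luminescent ATP measurement with CellTiter-Glo gives viability, scaled between DMSO-only wells (100%) and media-only wells (0%). Cells, 500 per well, faced library compounds for 48 hours at 37C.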

The nature of experiment [7]: Quantitative High-Throughput drug screen in 47 multiple myeloma cell lines against the NCATS MIPE library collection: INA6_PLB cell viability assay (AID 1918965; also: nearly all actives have a fitted effect of over 55% in size). In short, it runs like this:
as §2

The nature of experiment [8]: Quantitative High-Throughput drug screen in 47 multiple myeloma cell lines against the NCATS MIPE library collection: JJN3_DSMZ cell viability assay (AID 1918966; also: nearly all actives have a fitted effect of over 50% in size). In short, it runs like this: as §3
A short description of experiment [9]: Quantitative High-Throughput drug screen in 47 multiple myeloma cell lines against the NCATS MIPE library collection: H1112_PLB cell viability assay (AID 1918967; also: nearly all actives have a fitted effect of over 30% in size). In short, it runs like this:
as §3

Experiment [10] is described as follows: Quantitative High-Throughput drug screen in 47 multiple myeloma cell lines against the NCATS MIPE library collection: Karpas25_ECACC cell viability assay (AID 1918968; also: nearly all actives have a fitted effect of over 35% in size). In short, it runs like this: as §3

Inconclusive results are not listed. Activity calls are given as the source filed them. Calls follow the shape of the dose curve; as a rule, active = well fitted curve in the direction sought with a large enough effect; inconclusive = small, poorly fitted or top-dose-only effect, or another doubt; inactive = no such curve, though single readings can be large; an effect the other way counts as inactive or inconclusive. Non-standard residues stand in square brackets, D forms with d. Residues, ends and D or L forms follow the SMILES beside them. *: point of attachment. Sta = CC(C)C[C@H](N)[C@@H](O)CC(=O)O; Isovaleryl = CC(C)CC(=O)*
Potency is read from the fitted curve at half-maximal effect.

For `CCCCC(CC)COC(=O)C(C#N)=C(c1ccccc1)c1ccccc1` (centres undefined), the Potency result in [1], in [2], in experiment [4], in experiment [5], in [6] and in experiment [8] was “inactive” throughout. Further, the Potency result in experiment [9] and in [10] was “inactive” each time. Moreover, the viability (% of DMSO) in [3] is 94.7% (active). The Potency in experiment [7] was 9.35 µM (active).
For the molecule `CN(C)c1ccc(O)c2c1C[C@H]1C[C@H]3[C@H](N(C)C)C(=O)C(C(N)=O)=C(O)[C@@]3(O)C(=O)C1=C2O`, the Potency entry in experiment [1], in [2], in [3] and in experiment [6] was “inactive” each time. Besides, the Potency in experiment [7] is 13.2 µM (active); in experiment [8] it was 20.9 µM (active); in [10], 16.6 µM (active).
As to `CCN(CC)CCOc1ccc(Nc2ncc3cc(-c4c(Cl)cccc4Cl)c(=O)n(C)c3n2)cc1`, the Potency was 2.09 µM (active) in experiment [1]; 0.0332 µM (active) in experiment [2]; 0.105 µM (active) in [3]; 0.118 µM (active) in experiment [5]; 0.0833 µM (active) in experiment [6]; 5.9 µM (active) in experiment [9]. In addition, the Potency in experiment [10] was 0.0209 µM (active).
`Nc1ccn([C@@H]2O[C@H](CO)[C@@H](O)C2O)c(=O)n1` (some centres undefined): the Potency result in experiment [1], in [2], in experiment [3] and in [5] was “inactive” throughout. In addition, the Potency in experiment [6] is 4.18 µM (active); in [10], 1.48 µM (active).
For the molecule `CN1C(C(=O)Nc2ccccn2)=C(O)c2sccc2S1(=O)=O`, the Potency result in [1], in experiment [2], in experiment [4], in experiment [5], in [6] and in experiment [9] was “inactive” throughout. For the same molecule, the Potency result in [10] was “inactive”.
In the case of `c1cnc2cc3c(cc2n1)C1CNCC3C1`, the Potency result in [1], in experiment [2], in experiment [3], in [5], in experiment [6] and in experiment [7] was “inactive” each time. Further, in experiment [10], the Potency entry was “inactive”.
For the molecule `CCOC(=O)C(C)Oc1cccc2c(=O)n(CC(=O)Nc3ccc4c(c3)OCCO4)ccc12` (centres undefined), the Potency result in experiment [1], in [4], in experiment [6], in experiment [7] and in experiment [9] was “inactive” throughout. Further, in [2], the Potency is 13.2 µM (active).
Take `Cc1cc2c(s1)Nc1ccccc1N=C2N1CCN(C)CC1`: the Potency result in experiment [1], in experiment [2], in experiment [3], in [5], in [6] and in [9] was “inactive” in each case. Besides, in experiment [10], the Potency is 3.32 µM (active).
Consider `C[C@H](Cn1cnc2c(N)ncnc21)OCP(=O)(O)O`, for which the Potency entry in experiment [1], in experiment [2], in experiment [3], in experiment [5], in experiment [6] and in experiment [9] was “inactive” in each case. Further, in [10], the Potency entry was “inactive”.
Turning to `CC(C)c1nc(CN(C)C(=O)N[C@H](C(=O)N[C@@H](Cc2ccccc2)C[C@H](O)[C@H](Cc2ccccc2)NC(=O)OCc2cncs2)C(C)C)cs1`, the Potency result in experiment [1], in [2] and in experiment [3] was “inactive” each time.
Turning to `Cc1cc(=O)oc2cc(O)ccc12`, the Potency entry in experiment [1], in experiment [2], in [5], in experiment [7] and in experiment [9] was “inactive” throughout. The Potency in experiment [4] is 0.0662 µM (active); in [10], 4.69 µM (active).
Regarding `CCC1=C(C)CN(C(=O)NCCc2ccc(S(=O)(=O)NC(=O)NC3CCC(C)CC3)cc2)C1=O` (centres undefined), the Potency entry in experiment [1], in [2], in experiment [4], in experiment [5], in [7] and in experiment [8] was “inactive” throughout. Moreover, the Potency entry in [9] and in experiment [10] was “inactive” throughout.
Take `CC(C)CC(=O)N[C@H](C(=O)N[C@H](C(=O)N[C@@H](CC(C)C)[C@@H](O)CC(=O)N[C@@H](C)C(=O)N[C@@H](CC(C)C)[C@@H](O)CC(=O)O)C(C)C)C(C)C` (Isovaleryl-VV[Sta]A[Sta]-OH): the Potency entry in experiment [1], in experiment [2], in experiment [3], in experiment [4], in experiment [5] and in experiment [6] was “inactive” each time. For the same molecule, the Potency result in experiment [8] is “inactive”.
For `Oc1ccc2ccccc2c1SSc1c(O)ccc2ccccc12`, the Potency in experiment [1] is 10.5 µM (active); in [2], 23.5 µM (active); in experiment [5] it was 18.7 µM (active); in experiment [6], 14.8 µM (active); in experiment [7] it was 5.9 µM (active); in experiment [8], 7.43 µM (active). Further, the results for the Potency in experiment [9] and in experiment [10] were 11.8 µM (active) and 8.33 µM (active), respectively.
Consider `O=C(NCC1CCCCN1)c1cc(OCC(F)(F)F)ccc1OCC(F)(F)F` (centres undefined), for which the Potency in [1] was 1.32 µM (active); in [2], 2.64 µM (active); in experiment [3] it was 0.0743 µM (active); in experiment [5], 8.33 µM (active); in [6] it was 1.87 µM (active); in experiment [7], 13.2 µM (active). Also, the values for the Potency in [9] and in experiment [10] were 8.33 µM (active) and 9.35 µM (active), respectively. Besides, the Potency result in experiment [8] is “inactive”.
In the case of `Nc1nc(N)c(N=O)c(OCC2CCCCC2)n1`, the Potency in [1] is 13.2 µM (active); in experiment [2] it was 6.62 µM (active); in experiment [3], 2.64 µM (active); in experiment [5] it was 9.35 µM (active); in experiment [7], 5.26 µM (active); in [8], 16.6 µM (active). In experiment [10], the Potency is 5.9 µM (active).
As to `Cc1cc(C2CCCCC2)n(O)c(=O)c1`, the Potency was 8.33 µM (active) in experiment [1]; 9.35 µM (active) in [2]; 2.96 µM (active) in [3]; 8.33 µM (active) in experiment [5]; 3.32 µM (active) in experiment [6]; 6.62 µM (active) in experiment [7]. Also, the values for the Potency in [8], in experiment [9] and in experiment [10] were 18.7 µM (active), 13.2 µM (active) and 3.32 µM (active), respectively.
`COc1c2occc2cc2ccc(=O)oc12`: the Potency result in [1], in experiment [2], in [5], in experiment [6] and in [9] was “inactive” in each case.
For `CC(=O)NC[C@H]1CN(c2ccc(N3CCOCC3)c(F)c2)C(=O)O1`, the Potency entry in experiment [1], in experiment [2], in experiment [5], in experiment [7] and in [9] was “inactive” each time.
For `NS(=O)(=O)c1cc(C(=O)O)c(NCc2ccco2)cc1Cl`, the Potency result in [1], in experiment [2], in [5], in experiment [6], in [9] and in [10] was “inactive” throughout.
Turning to `CCOC(=O)C1=C(O)C(=O)N(Cc2ccccc2)C1`, the Potency entry in experiment [1], in experiment [2], in experiment [5], in [7] and in experiment [9] was “inactive” each time. For the same molecule, the Potency in [8] was 9.35 µM (active).
Take `CC1(C)NC(=O)N(c2ccc([N+](=O)[O-])c(C(F)(F)F)c2)C1=O`: the Potency entry in [1] and in experiment [2] was “inactive” in each case. Further, the Potency in experiment [6] is 0.235 µM (active); in experiment [7] it was 3.32 µM (active); in experiment [9] it was 11.8 µM (active).
Take `CC(=O)N1CCN(c2ccc(OC[C@H]3CO[C@](Cn4ccnc4)(c4ccc(Cl)cc4Cl)O3)cc2)CC1`: the Potency is 5.26 µM (active) in [1], 5.26 µM (active) in experiment [2], 11.8 µM (active) in experiment [5] and 8.33 µM (active) in [9]. Further, the Potency entry in experiment [6] is “inactive”.
